Only some compounds are listed: those with a hit (about 5.8% of all), similar ones and a draw of the others.
KB-3-1 tox: kills parental KB-3-1 adenocarcinoma cells; AID 1347075; Potency, µM (series often up to 46.1 µM), most hits filed as cytotoxic; 1.4% of 400,000 active; KB-3-1 viability, CellTiter-Glo ATP luminescence, 72 h; note: % is set by controls: 0 for no effect and ±100 for the full control effect; nearly all actives have a fitted effect of over 60% in size
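Cytotoxicity measured as CellTiter-Glo luminescence after 72 h at 37 C. Compound titrations were pinned onto drug-naive KB-3-1 parental adenocarcinoma cells grown in DMEM with 10% FBS, and normalized data fitted to concentration-response curves.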
KB-V1 cytotox: kills drug-selected multidrug resistant KB-V1 cells; KB-V1 MDR cells viability, CellTiter-Glo, 72 h; Potency, µM (series often up to 46.1 µM), usual class: cytotoxic; 3.4% of 400,000 active; AID 1347076; note: % is set by controls: 0 for no effect and ±100 for the full control effect; nearly all actives have a fitted effect of over 60% in size
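Cytotoxicity via CellTiter-Glo luminescence after 72 h compound exposure at 37 degrees C. Cells: drug-selected KB-V1 line, DMEM phenol-red free plus 10% FBS. Compounds tested at multiple concentrations; normalized data fitted to concentration-effect curves.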
ALOX12 inh: blocks human arachidonate 12S-lipoxygenase. P18054. purified 12hLO, xylenol orange hydroperoxide absorbance. Potency, µM (titrated, usually from 108 µM), without a hit: at the top dose activity change, negative = inhibition, usual class: inhibitors. 1.1% of 580,000 active; note: % is set by controls: 0 for no effect and ±100 for the full control effect
Target sequence (P18054 whole entry, looked up): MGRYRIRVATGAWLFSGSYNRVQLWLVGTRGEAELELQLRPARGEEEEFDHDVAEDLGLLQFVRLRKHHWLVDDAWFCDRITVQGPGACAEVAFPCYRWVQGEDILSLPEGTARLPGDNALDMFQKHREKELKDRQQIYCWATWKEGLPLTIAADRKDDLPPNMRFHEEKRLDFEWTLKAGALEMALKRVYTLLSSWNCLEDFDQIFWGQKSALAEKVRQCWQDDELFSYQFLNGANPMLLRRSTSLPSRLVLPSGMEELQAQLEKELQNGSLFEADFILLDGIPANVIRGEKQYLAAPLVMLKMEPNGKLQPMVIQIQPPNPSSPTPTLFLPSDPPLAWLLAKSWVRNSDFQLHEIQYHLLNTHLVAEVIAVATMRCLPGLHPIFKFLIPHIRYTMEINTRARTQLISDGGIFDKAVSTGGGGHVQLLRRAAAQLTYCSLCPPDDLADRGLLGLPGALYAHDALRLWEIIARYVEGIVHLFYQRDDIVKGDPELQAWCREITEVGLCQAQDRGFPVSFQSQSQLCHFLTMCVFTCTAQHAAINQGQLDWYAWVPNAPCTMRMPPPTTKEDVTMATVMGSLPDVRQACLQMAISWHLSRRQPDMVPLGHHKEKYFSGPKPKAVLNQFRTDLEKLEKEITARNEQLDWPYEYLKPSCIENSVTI
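Purified human 12hLO (150 nM final) in 25 mM Hepes, 0.01% Triton X-100, pH 7.0 was preincubated 15 min at room temperature with compound. Then 40 uM arachidonic acid was added, 30 min. Hydroperoxide was read by Fe-XO absorbance ratio 573/405 nm.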
MCF10A rereplic: inducers of DNA re-replication in MCF 10A breast cells; MCF 10A DNA re-replication, Hoechst nuclear intensity, 48 h; Potency, µM (titrated, usually from 46.1 µM), inactives show top-dose activity, positive = re-replication, hits mostly activators; 2.9% of 350,000 active; AID 624296; note: % of control where 0% means no effect; nearly all actives have a fitted effect of over 50% in size
PINK1 modulator: changes PINK1 expression. PINK1 immunofluorescence, high-content cytometry, 24 h. AID 624263. Potency, µM (series often up to 76.6 µM), without a hit: top-dose activation (PINK1 increase), hits mostly activators. 0.2% of 410,000 active; active = well fitted activation curve with a large enough effect; inconclusive = small, poorly fitted or top-dose-only effect; cell line not stated here; note: % of control where 0% means no effect; nearly all actives have a fitted effect of over 65% in size
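Measures PINK1 amount and localization on or inside mitochondria by immunofluorescence. Stable cells get compounds at 5 concentrations for 24 hours before fixation and staining; CCCP controls included.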
SW480 rereplic: induces DNA re-replication in SW480 colon adenocarcinoma cells; SW480 DNA re-replication, Hoechst DNA content imaging, 48 h; Potency, µM (series often up to 46.1 µM), for the others: at the top dose re-replication activation, usual class: activators; 1.8% of 340,000 active; note: % of control where 0% means no effect; nearly all actives have a fitted effect of over 55% in size
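Quantitative HTS format with DMSO vehicle controls; 48 hr drug incubation at 37 C, then 40 min Hoechst staining and scanning imager measurement at 405 nm excitation.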
* marks the source's active call; other numbers are inactive results; i = inactive; ? = inconclusive; nt = no result given; [ ] = another dose, or the depositor's remark. Unless noted, calls come from the whole dose curve; as a rule, active = well fitted curve in the direction sought with a large enough effect; inconclusive = small, poorly fitted or top-dose-only effect, or another doubt; inactive = no such curve, though single readings can be large; an effect the other way counts as inactive or inconclusive. Potency is the fitted concentration of half-maximal effect.

SMILES	KB-3-1 tox	KB-V1 cytotox	ALOX12 inh	MCF10A rereplic	PINK1 modulator	SW480 rereplic
COc1ccc(-c2ccc(F)cc2)cc1[C@H]1[C@H]2C=CC[C@@H](C)[C@@H]2C(=O)N1Cc1ccccc1	?	?	-9%	21µM*	?	-7%[9.22 µM]
Cc1cccc(NC(=O)CN(C)C(=O)CCc2ncc(-c3ccccc3F)o2)c1C	nt	nt	3%	nt	nt	nt
COc1ccc(-c2ccc(C(=O)Nc3cc(OC)c(OC)c(OC)c3)c3occc23)c(C)c1	?	6.5µM*	?	nt	8%	nt
Cc1occc(=O)c1OCc1noc(C(=O)NCc2ccccc2Cl)n1	nt	nt	3%	nt	nt	nt
OC(COC(c1ccc(F)cc1)c1ccc(F)cc1)CN1CCc2ccccc2C1 (stereo unspecified)	i	16µM*	2%	?	-2%	?
COc1cccc(C(=O)N2CCC3(CC2)NC(=O)N(c2ccc(F)cc2)N3)c1OC	nt	nt	4µM*	nt	nt	nt
CCCCC(=O)OC1CCC2C3CCc4cc(O)ccc4C3CC[C@]12C (stereo partly specified)	nt	nt	nt	19µM*	nt	3%
CCCc1c(C)c2ccc(OCC(=O)OCC)cc2oc1=O	nt	nt	29%	nt	nt	nt
CCOc1cc(C(=O)Nc2ccc(C)cc2C)ccc1OCC(=O)N1CCCCC1	i	i	-9%	-3%	-1%	-1%
O=C(NC(c1ccccc1)c1c(O)ccc2ccccc12)c1ccccc1Cl (stereo unspecified)	?	21µM*	-29%	23µM*	2%[38.3 µM]	?
Nc1nc(-c2ccc3c(c2)CCC(=O)N3)cs1	5.2µM*	3.7µM*	-19%	6%	0%	-2%
COc1cc(C2OCC3C(c4ccc(OC5OC(CO)C(O)C(O)C5O)c(OC)c4)OCC23)ccc1O (stereo unspecified)	i	i	5µM*	-3%	-1%	3%
CC(C)c1nnc(-c2ccc(Cl)cc2)c(N(C)C)n1	i	21µM*	0%	2%	-1%	-2%
Cc1cccc(NC2=C(Cl)C(=O)OC2OC(C)C)c1 (stereo unspecified)	i	i	4%	-1%	0%	-6%
Cn1nc(C(=O)Nc2cccc3cnccc23)c2ccccc2c1=O	nt	nt	-27%	nt	nt	nt
COc1ccc(CCNC(=O)c2cccc3c2C(=O)N(C2CCCCC2)C3)cc1OC	i	18µM*	2%	13%	2%	-7%
CCOC(=O)CSc1cccc2cccnc12	?	23µM*	?	20%	2%	6.5µM*
O=C(NCc1n[nH]c(=S)n1Cc1ccccc1)c1ccccc1	i	i	-17%	2%	-2%	-46%
CC(=O)Nc1ccc(NC(=O)CN(C)Cc2ccc(C(F)(F)F)cc2)cc1	nt	nt	-1%	nt	nt	nt
CCN(CC)S(=O)(=O)c1ccc(C(=O)Nc2nc3c(Cl)cc(Cl)cc3s2)cc1	21µM*	i	0%	nt	-2%	nt
CN(Cc1ccccc1)S(=O)(=O)c1ccc(Cl)c(C(=O)NCc2ccc3c(c2)OCO3)c1	i	12µM*	-14%	-2%	?	-100%
COc1cc(CNCc2ccccn2)ccc1OCC(=O)NC1CCCCC1	i	21µM*	5%	0%	0%	-67%
COc1ccc(CN2CCN(c3cc(C)nc4c5c(C)cc(C)nc5nn34)CC2)cc1F	i	2.3µM*	-9%	4%	17%	9%
N#CC(C#N)=C1C=CC=CN1/C(=C\c1ccco1)C(=O)c1ccc(-c2ccccc2)cc1	i	i	?	3.3µM*	-2%	nt
O=C(COC(=O)CSc1ccc2ccccc2c1)Nc1ccccc1C(F)(F)F	nt	nt	-29%	nt	nt	nt
SMILES	KB-3-1 tox	KB-V1 cytotox	ALOX12 inh	MCF10A rereplic	PINK1 modulator	SW480 rereplic
CCCN(CCC)S(=O)(=O)c1ccc(C(=O)Nc2nc3c(s2)CCc2ccccc2-3)cc1	9.2µM*	i	11%	-8%	9%	21%
Cc1ccc(CNC(=O)c2ccc(NC(=O)c3cc4c(=O)[nH]c(C)cn4n3)cc2)cc1	nt	nt	1%	nt	nt	nt
CCCCSc1c(C)c2cc3c(cc2[nH]c1=O)OCO3	i	i	-16%	4%	5.6µM*	-10%
CCOC(=O)C1(CCc2ccccc2)CCN(C(=O)c2occc2C)CC1	i	?	?	-12%	0%	1.6µM*
N#Cc1cnn(-c2nc(SCc3ccccc3)nc3sc4c(c23)CCCC4)c1N	i	21µM*	-10%	0%	-4%[38.3 µM]	1%
COc1ccc2[nH]c3c(=O)n(CCCCC(=O)NCCN4CCCC4)c(=S)[nH]c3c2c1	i	?	14µM*	23%	?	-11%
Cc1ccc(Cl)cc1N1CCN(S(=O)(=O)c2ccc3c(c2)oc(=O)n3C)CC1	i	13µM*	0%	2%	2%[38.3 µM]	7%
c1ccc(CCNc2ccnc3cc4ccccc4cc23)cc1	18µM*	8.2µM*	?	16µM*	-2%	16µM*
CS(=O)(=O)c1ccc(NC(=O)CN(Cc2cccs2)CC2CCCO2)cc1 (stereo unspecified)	nt	nt	37%	nt	nt	nt
CC(=O)Nc1ccc(NC(=O)c2ccc(-c3c(C)noc3C)c3ccoc23)cc1	i	i	-5%	nt	4%	nt
CC(C)(O)CCc1c(-c2ccc(O)cc2O)oc2c3c(cc(O)c2c1=O)OC(C)(C)C=C3	i	i	45µM*	?	1%	20%
Cc1ccccc1-c1nc2c(=O)n(C)c(=O)nc-2n(C)n1	2.1µM*	?	nt	nt	0%	nt
CNC(=O)CSc1ncnc2c1cnn2-c1ccccc1	i	i	-4%	0%	2%	-3%
CCN(CC)C(=S)Nc1ccc(F)cc1	nt	nt	9%	nt	nt	nt
COc1cc(NC(=O)C2(C#N)CCCC2)c(OC)cc1NC(=O)c1ccccc1	nt	nt	77%	nt	nt	nt
OC(COC(c1ccccc1)c1ccccc1)CN1CCN(c2ccccn2)CC1 (stereo unspecified)	i	i	-21%	?	3%	25%
CCN1CCS/C1=C/C=C/C1=[N+](CC)CCS1	?	i	nt	9%	16µM*	3%
Cc1nc(-c2cccc(S(=O)(=O)N3CCC(C(=O)NCc4ccc5c(c4)OCO5)CC3)c2)no1	nt	nt	8%	nt	nt	nt

From PubChem BioAssay
